Screening results (PubChem BioAssay)
Shown are actives, neighbours in structure and some others; about 6.5% of the full set was active somewhere.
Fluor 339 460 = intrinsic fluorescence of library compounds, ex339/em460 – biochemical, MLSMR library, data from DPM-DC assay, artefact control, profiling panel. compound autofluorescence, ex339/em460 nm, NADH buffer; stronger effect = higher value; 1 = no-compound wells, NADH background. fluorescence fold increase at 10 µM. 65,000 compounds, 5.5% hits;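 active means at 10 µM, mean starting fluorescence two-fold or more over control wells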;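 further: signal is the first read of a kinetic run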
Spn DPM-DC inh = inhibitors of Streptococcus pneumoniae diphosphomevalonate decarboxylase | purified DPM-DC, PK/LDH coupled NADH fluorescence | calls only at 10 µM | 65,000 compounds, 0.49% hits | AID 556;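 active means the 320 compounds with the highest percent inhibition in the single-dose primary screen, excluding strongly autofluorescent ones, cut at about 32% in these data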;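 further: kinetic rate of NADH fluorescence loss reporting ADP formed by the decarboxylase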
NADH coupling = inhibition of NAD/NADH coupling enzymes, library profiling; AID 774; 65,000 compounds, 0.02% hits; IC50, µM (doses to about 10 µM), for the others: top-dose inhibition; coupled PK/LDH NADH assays, four targets;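 active means single-dose screening hits from any of four coupled enzyme assays that gave an IC50 when retested across doses; inconclusive means no clear call, values can overlap the other calls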;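 further: the DPM-DC format reads NADH fluorescence rather than 340 nm absorbance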
PMK inhibit = inhibitors of Streptococcus pneumoniae phosphomevalonate kinase. purified PMK, PK/LDH-coupled NADH absorbance 340 nm. inhibition, % at 10 µM. 65,000 compounds, 0.49% hits. AID 539;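 active means top-ranked compounds by inhibition in the single 10 µM screen, taking a fixed number of the strongest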;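 further: 0% = full reaction with DMSO carrier and 100% = background rate without enzyme reaction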
MK inhibit = S. pneumoniae mevalonate kinase inhibition; AID 555; purified MK, PK/LDH-coupled NADH absorbance 340 nm; 65,000 compounds, 0.48% hits; inhibition, % at 10 µM;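 active means ranked among the strongest by inhibition in the single 10 µM screen, a fixed top-ranked set picked for dose follow-up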
Abs 340nm = compounds absorbing at 340 nm; compound absorbance at 340 nm, fold over control; AID 708; 65,000 tested, under 10 active; fold change at 10 µM;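 active means at 10 µM dose, initial 340 nm absorbance at least 2 fold that of control wells; inactive means change under 2 fold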;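 further: initial absorbance extrapolated from kinetic A340 decline of NADH oxidation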
* hit, by the source's call; i = inactive; ? = inconclusive; . = not tested or not shown; + = active, no number; [ ] = another dose, or the depositor's remark.

SMILES	Fluor 339 460	Spn DPM-DC inh	NADH coupling	PMK inhibit	MK inhibit	Abs 340nm
COCCSc1ccccc1C(=O)NCC1CCCO1 (centres undefined)	1.17	i	2.0%	2.0	5.0	1.03
O=C(COc1ccccc1)Nc1nnc(-c2ccc(Cl)s2)o1	2.07*	.	10.0%	12.0	7.0	1.13
CC1(C)Cc2c(C#N)c(NCC3CCCO3)nc(-c3ccco3)c2CO1 (centres undefined)	2.33*	.	10.0%	20.0	0.0	1.07
Cc1cccn2c(=O)c3cc(C(=O)NCCN4CCOCC4)n(Cc4ccccc4)c3nc12	3.83*	.	9.0%	11.0	7.0	1.06
COc1ccc2sc(N3C(=O)C4CC=C(C)CC4C3=O)nc2c1 (centres undefined)	1.03	i	4.0%	5.0	8.0	0.99
Cc1cc(C)n2nc(SCC(=O)NCc3ccco3)nc2n1	0.97	i	13.0%	30.0*	3.0	1
NC(=O)c1ccccc1NS(=O)(=O)Cc1ccc(Cl)cc1	3.92*	.	3.0%	3.0	2.0	1.05
N#Cc1nc(-c2ccc(OCc3ccccc3Cl)cc2)oc1NCCCn1ccnc1	2.34*	i	1.0%	0.0	2.0	1.06
Cc1cc(N)n2ncc(-c3ccccc3)c2n1	1.69	i	7.0%	0.0	7.0	1.16
Fc1ccc(NCc2nnc(SCc3nnc(-c4ccccc4)o3)n2CC2CCCO2)cc1 (centres undefined)	1.03	i	1.0%	15.0	0.0	1
O=C(CN1c2cccc3cccc(c23)S1(=O)=O)N1CCOCC1	2.77*	+[fluoresces]	1.0%	3.0	8.0	0.99
O=c1c2c(nc3n1CCCCC3)-c1ccccc1CC21CCCC1	1.03	i	7.0%	8.0	12.0	1.03
Nc1c(C(=O)NC2CCCCC2)nsc1C(=O)OCC(=O)NC1CCCCC1	3.11*	i	17.0%	11.0	11.0	1.01
Cc1cccc(N=c2oc3cc(O)ccc3cc2C(N)=O)c1	3.69*	i	8.0%	0.0	6.0	1.07
COC(=O)c1ccc(C(=O)OC)c(NC(=O)CCC(=O)O)c1	2.14*	.	4.0%	0.0	8.0	1.05
Clc1ccc(-n2nnnc2Sc2ncnc3sccc23)cc1	1.01	i	3.0%	14.0	4.0	0.98
CNC(=O)C1CC(=O)N(c2ccc(C)cc2)C1 (centres undefined)	1.07	i	8.0%	14.0	6.0	1.04
Cc1ccc(C2C3=C(CCCC3=O)Nc3nc(SCC(=O)NCc4ccco4)[nH]c(=O)c32)cc1 (centres undefined)	3.56*	i	10.0%	7.0	9.0	1.06
O=S(=O)(c1ccc(NCCc2c[nH]c3ccccc23)nc1)N1CCOCC1	1.12	i	3.0%	3.0	6.0	1.03
COC(=O)C1=C(C)NC2=C(C(=O)CCC2)C1c1cccs1 (centres undefined)	1.55	i	7.0%	4.0	3.0	1.06
CCOC(=O)N1C(=O)c2cc(OC)ccc2S1(=O)=O	1.22	i	18.6µM*	29.0*	9.0	1.04
CC1=C(C(=O)OCCOC(C)C)C(c2cccnc2)C2=C(CCCC2=O)N1 (centres undefined)	2.21*	.	2.0%	1.0	2.0	1.08
Cc1csc2ncc(C(=O)NCc3ccco3)c(=O)n12	3.76*	i	14.0%	9.0	6.0	1.09
Cc1ccccc1Cc1c(C)nc2c(C(=O)NCc3ccco3)cnn2c1C	3.29*	i	7.0%	12.0	0.0	1.05
COc1ccc2nc(N3CCC(C)CC3)c(C#N)cc2c1	1.38	i	5.0%	2.0	10.0	1
SMILES	Fluor 339 460	Spn DPM-DC inh	NADH coupling	PMK inhibit	MK inhibit	Abs 340nm
CCOc1cccc(OCCCNCCCOC)c1	1.08	i	13.0%	0.0	40.0*	1.06
O=C1CCCc2c1[nH]c1ccc(CN3CCCCC3)cc21	2.1*	.	3.0%	0.0	6.0	1.13
Cc1ccc(N2CC(C(=O)NCC3CCCO3)CC2=O)cc1Cl (centres undefined)	1.1	i	3.0%	2.0	3.0	1.01
CCOC(=O)CSc1cccc2cccnc12	3.62*	.	4.0%	0.0	7.0	1.04
O=C(CN(Cc1ccccc1F)C(=O)Cn1nnc(-c2cccs2)n1)NCC1CCCO1 (centres undefined)	1.04	i	4.0%	10.0	2.0	1.02
Cn1nc(C(=O)NCC2CCCO2)c2ccccc2c1=O (centres undefined)	1.08	i	7.0%	12.0	8.0	1
CCOc1nc(C)ccc1-c1noc(-c2ccncc2)n1	1.13	i	3.0%	0.0	8.0	1.03
Cc1cc2oc(=O)cc(CN3CCCCC3)c2cc1C(C)C	1.09	i	2.0%	11.0	0.0	1
COCCCn1c(=N)c(C(=O)NCC2CCCO2)cc2c(=O)n3ccccc3nc21 (centres undefined)	4.87*	.	9.0%	13.0	4.0	1.02
c1ccc(-c2cc3c(ccc4nonc43)nn2)cc1	1.09	i	0.0%	0.0	0.0	1.07
N#Cc1nc(Cc2ccccc2)oc1N1CCC(Cc2ccccc2)CC1	1.1	i	0.0%	0.0	1.0	1.04
Cc1cccc(CN2CCN(c3ccccn3)CC2)c1	1.06	i	16.0%	0.0	48.0*	1.09
Cc1cc(=O)oc2cc(OCc3nnc(-c4ccccc4Br)o3)ccc12	4.51*	.	9.0%	12.0	5.0	1.02
N#Cc1nc(-c2cccs2)oc1NCC1CCCO1 (centres undefined)	2.26*	.	1.0%	0.0	2.0	1.09
O=c1[nH]c(NCc2ccco2)nnc1Cc1ccccc1Cl	1.07	i	1.0%	0.0	11.0	1.03
CCS(=O)(=O)N1CCC(C(=O)NCc2ccco2)CC1	1.1	i	9.0%	26.0*	0.0	1.01
COc1ccccc1NC(=O)CSc1nc(O)cc(=O)[nH]1	1.03	i	9.0%	16.0	11.0	0.97
CC1(C)CC(=O)C(C=NCCN2CCN(C(=O)c3ccccc3)CC2)=C(O)C1	1.08	i	4.0%	0.0	11.0	1.04
COc1ccc(N2CCN(C(=O)CCNS(=O)(=O)c3ccc4c(c3)CCC(=O)N4)CC2)cc1	2.07*	i	7.0%	13.0	8.0	1.03
CCCN(CCC)CCCNC(=O)c1cc2c(=O)n(C)c3ccccc3c2n1C	1.6	i	12.0%	11.0	6.0	1.06
COCCNC(=O)C(c1ccc(C)o1)N(C(=O)c1snc(C(N)=O)c1N)c1ccc(C)c(C)c1 (centres undefined)	1.58	i	7.0%	8.0	2.0	1.04
CCc1c(C)sc(NC(=O)c2cc(-c3cc(OC)ccc3OC)on2)c1C#N	5.06*	.	9.0%	17.0	0.0	1.06
COCc1nc(-c2ccc(-c3ccc(OC)cc3)nc2OC)no1	2.13*	.	2.0%	2.0	2.0	1.11
